Assay results: PMC4336329 (PLoS ONE, 2015)
In all, about 310,000 compounds went through this assay and about 14,000 (4.5%) showed an effect of 50% or more. Effects have a minus sign here. The full list was thinned out, with strong results kept by preference.

Target: human ether-à-go-go-related gene (hERG) potassium channel (human, UniProt Q12809)
Test: primary screen, population patch clamp on CHO cells stably expressing hERG; higher = less effect of the substance
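Also: peak tail current of the secondary pulse compared with the same well before compound.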

Chain of human ether-à-go-go-related gene (hERG) potassium channel (Q12809 whole entry, looked up): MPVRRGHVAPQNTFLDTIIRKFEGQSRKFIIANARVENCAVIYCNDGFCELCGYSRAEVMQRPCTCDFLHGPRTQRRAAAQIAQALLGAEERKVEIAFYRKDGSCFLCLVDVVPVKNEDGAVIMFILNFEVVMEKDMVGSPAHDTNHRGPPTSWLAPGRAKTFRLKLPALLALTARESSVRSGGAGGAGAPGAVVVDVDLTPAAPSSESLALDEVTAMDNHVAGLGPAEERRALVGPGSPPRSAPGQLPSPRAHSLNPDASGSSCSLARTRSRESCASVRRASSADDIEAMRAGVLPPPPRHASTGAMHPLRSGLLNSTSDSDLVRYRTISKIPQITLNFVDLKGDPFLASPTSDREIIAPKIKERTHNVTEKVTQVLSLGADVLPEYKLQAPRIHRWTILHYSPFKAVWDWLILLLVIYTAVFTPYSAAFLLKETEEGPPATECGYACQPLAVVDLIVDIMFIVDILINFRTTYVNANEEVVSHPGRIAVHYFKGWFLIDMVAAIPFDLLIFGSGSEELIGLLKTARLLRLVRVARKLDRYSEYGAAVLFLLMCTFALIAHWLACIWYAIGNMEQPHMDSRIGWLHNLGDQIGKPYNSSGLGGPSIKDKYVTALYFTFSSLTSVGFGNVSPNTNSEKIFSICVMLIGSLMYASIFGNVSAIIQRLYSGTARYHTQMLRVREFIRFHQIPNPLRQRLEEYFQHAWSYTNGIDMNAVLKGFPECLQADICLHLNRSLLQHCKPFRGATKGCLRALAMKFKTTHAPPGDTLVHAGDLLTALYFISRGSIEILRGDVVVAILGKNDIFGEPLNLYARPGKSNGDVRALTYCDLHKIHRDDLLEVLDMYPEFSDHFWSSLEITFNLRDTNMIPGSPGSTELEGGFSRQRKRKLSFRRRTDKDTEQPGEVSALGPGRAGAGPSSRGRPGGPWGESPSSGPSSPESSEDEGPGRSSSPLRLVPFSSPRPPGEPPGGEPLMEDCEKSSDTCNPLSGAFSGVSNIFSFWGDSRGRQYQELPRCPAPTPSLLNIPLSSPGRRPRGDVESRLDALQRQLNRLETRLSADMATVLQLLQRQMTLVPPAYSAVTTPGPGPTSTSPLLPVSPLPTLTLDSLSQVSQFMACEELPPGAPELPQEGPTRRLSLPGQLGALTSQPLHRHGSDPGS

| SMILES | hERG current change (%, negative = inhibition) at 10uM [%] |
| --- | --- |
| C=CCN=C(C)C1=C(O)CCC1=O | 16.5 |
| Cc1nonc1CN(C)C(=O)c1cc(COc2ccc(F)cc2Cl)on1 | -4.29 |
| Cc1c(OCC(=O)NCC(O)c2ccccc2)ccc2c3c(c(=O)oc12)CCC3 (centres unmarked) | -8.23 |
| CN(C)CCCN(C(=O)CCS(=O)(=O)c1ccccc1)c1nc2cc3c(cc2s1)OCO3.Cl | -60 |
| COc1ccccc1OCCNC(=O)c1cc([N+](=O)[O-])cc([N+](=O)[O-])c1 | 12.2 |
| NC(=S)Nc1cc(Cl)cc(Cl)c1 | 17.1 |
| CC(=O)/C=C(\C)Nc1ccc(-c2cnc(-c3ccccc3)o2)cc1 | -4.59 |
| CCn1cc(C(=O)NCCCN2CCC(C)CC2)c(=O)c2cc(S(=O)(=O)N(C)C3CCCCC3)ccc21 | -80 |
| O=C(CCCN1C(=O)NC2(CCCC2)C1=O)N1CCN(S(=O)(=O)c2ccccc2)CC1 | 0.403 |
| CN(C)c1nc(N)c([N+](=O)[O-])c(NCC2CCCO2)n1 (centres unmarked) | 7.07 |
| O=[N+]([O-])/C(C(Cl)=C(Cl)Cl)=C(/NC1CC1)Sc1ccccc1 | 7.59 |
| N#Cc1c(NC(=O)c2nc3ncccn3n2)sc2c1CCCCC2 | 2.44 |
| O=C1CN(C(=O)/C=C/c2cccc(Cl)c2)c2ccccc2N1 | -21.4 |
| Cc1ccc(C(CNC(=O)C(=O)Nc2ccc3c(c2)OCCO3)N2CCN(C)CC2)cc1 (centres unmarked) | -55.5 |
| O=C(NC1CCCCC1)C1CCCN1S(=O)(=O)c1ccc(F)cc1 (centres unmarked) | -0.938 |
| COc1ccc(Nc2nc(N)nc(COc3ccc(OC)cc3)n2)cc1 | 4.75 |
| CCCn1c(N2CCC(Cc3ccccc3)CC2)nc2c1c(=O)[nH]c(=O)n2C | -51.2 |
| CCOC(=O)c1sc(N(Cc2ccccc2)C(=O)CCl)nc1C | -6.21 |
| CC1=C(c2ccc(F)cc2)[N+](=O)C(C)(C)N1[O-] | 17.7 |
| CN(C)CCCOC(=O)c1ccccc1Cl.Cl | -0.792 |
| O=C(c1ccco1)N1CCN(c2nc3ccccc3c(=O)n2-c2ccccc2)CC1 | -54.9 |
| COc1ccc(C(=O)C(Sc2nnc(C)c(=O)[nH]2)c2ccc(OC)cc2)cc1 (centres unmarked) | -12.3 |

| SMILES | hERG current change (%, negative = inhibition) at 10uM [%] |
| --- | --- |
| O=c1oc2ccccc2c(Nc2ccccc2)c1CN1CCCCC1 | -57.1 |
| CSc1ccc(N2CCN(CCCNC(=O)Nc3ccccc3F)CC2)cc1 | -49.1 |
| CCOc1ccc(-n2c(C)nc3cc(C(=O)NCC4CCCO4)ccc32)cc1 (centres unmarked) | -15.2 |
| CC(=O)c1c(C)oc2ccc(OCc3ccccc3)cc12 | 0.181 |
| CNC(=O)CSc1nnnn1-c1ccc(C)cc1C | 7.63 |
| NC(=O)c1ccc(NC(=O)CCCc2nc(-c3ccccc3Cl)no2)cc1 | 18.4 |
| Cc1ccc(C2CC(=O)C=C(Nc3ccc(Cl)cc3)C2)cc1 (centres unmarked) | 7.93 |
| O=C(NCCC(=O)N(CCc1ccccc1)Cc1ccccc1)c1ccc(Br)cc1 | -44.9 |
| CSc1cccc(NC(=O)CN(C2CCCCC2)S(C)(=O)=O)c1 | -7.59 |
| CNC(=O)c1cc2cc(OC)ccc2n1CCN(C)C | -11.6 |
| CN=C(NC(=O)Nc1c(C)cccc1C)NC(=O)Nc1c(C)cccc1C | 3.97 |
| COc1ccccc1NC(=O)/C(=C/c1ccncc1)NC(=O)c1ccccc1 | -10.6 |
| COc1ccc(C(=O)NCC(=O)N/N=C(C)\C=C\c2ccccc2)cc1OC | -19.3 |
| CCCCCCc1cc2cc(-c3nnc(-c4ccccc4)o3)c(=O)oc2cc1O | 5.15 |
| Br.CN1C(c2ccc(F)cc2)=CS/C1=C(/C#N)c1nnc(N2CCOCC2)n1-c1ccccc1 | -23.8 |
| O=C(NCCc1c[nH]c2ccccc12)/C(=C\c1cccnc1)NC(=O)c1ccccc1Br | -65.1 |
| COc1ccc(CCNc2ccc(C(CC(N)=O)NC(=O)Cc3ccc(Br)cc3)cc2[N+](=O)[O-])cc1 (centres unmarked) | 4.07 |
| Cc1ccn2cc(CCNS(=O)(=O)c3ccc([N+](=O)[O-])cc3)nc2c1 | -69.7 |
| Cc1ccc(NC(=O)c2ccc3nc(N4CCOCC4)sc3c2)c(Cl)c1 | 6.14 |
| CSc1nc(C)c2c(n1)N(c1ccc(F)cc1)CC2 | 19.8 |
| CC1=NN(C(C#N)c2ccc(F)cc2)C(c2ccccc2)C1 (centres unmarked) | 4.44 |
| CCOC(=O)C(NC(=O)CC)(Nc1ccccc1)C(F)(F)F (centres unmarked) | 21.9 |
